# Assay results published in PubChem BioAssay (NCATS).
# Inconclusive results are not listed. A call without a number means that no potency is given here. Activity calls are given as the source filed them. Unless noted, calls come from the whole dose curve; as a rule, active = well fitted curve in the direction sought with a large enough effect; inconclusive = small, poorly fitted or top-dose-only effect, or another doubt; inactive = no such curve, though single readings can be large; an effect the other way counts as inactive or inconclusive.
# Experiments:
# [1] = biological target: Glutathione peroxidase 1 (Homo sapiens) (UniProt P07203); experiment: Primary qHTS Assay for Inhibitors of Recombinant Selenoprotein Glutathione Peroxidase 1 (GPX1) (AID 1845191); note: nearly all actives have a fitted effect of over 65% in size
# Chain of Glutathione peroxidase 1 (Homo sapiens) (P07203 whole entry, looked up): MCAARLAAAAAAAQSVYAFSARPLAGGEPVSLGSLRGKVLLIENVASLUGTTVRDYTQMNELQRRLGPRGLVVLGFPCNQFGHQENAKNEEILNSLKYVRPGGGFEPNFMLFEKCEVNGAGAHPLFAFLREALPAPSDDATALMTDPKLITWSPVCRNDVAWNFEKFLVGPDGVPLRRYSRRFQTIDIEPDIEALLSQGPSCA
# How it was run: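 10 nM GPX1 + cpd, 30 min RT; start w/ 1 mM GSH, 0.5 mM cumene hydroperoxide, 0.5 mM NADPH, 100 nM GR, 0.01% BSA; buffer 50 mM Tris-HCl pH 7.5, 2 mM EDTA, 150 mM NaCl; Fl 340/450, 0 & 15 min.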
# [2] = biological target: Phospholipid hydroperoxide glutathione peroxidase GPX4 (Homo sapiens) (UniProt P36969); experiment: Primary qHTS Assay for Inhibitors of Recombinant Selenoprotein Glutathione Peroxidase 4 (GPX4) (AID 1845192); note: nearly all actives have a fitted effect of over 65% in size
# Chain of Phospholipid hydroperoxide glutathione peroxidase GPX4 (Homo sapiens) (P36969 whole entry, looked up): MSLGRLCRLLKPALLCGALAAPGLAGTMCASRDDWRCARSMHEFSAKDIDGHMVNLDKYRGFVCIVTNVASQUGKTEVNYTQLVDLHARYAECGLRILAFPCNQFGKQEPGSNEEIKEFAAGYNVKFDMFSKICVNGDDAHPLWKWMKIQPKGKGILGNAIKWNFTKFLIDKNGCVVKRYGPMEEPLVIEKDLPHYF
# How it was run: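 NADPH consumption, followed by fluorescence at 340/450 nm between 0 and 15 min, reports GPX4 activity via coupled glutathione reductase (100 nM). Enzyme 200 nM was pre-exposed to compound 30 min; 0.5 mM cumene hydroperoxide and 1 mM GSH served as substrates.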
# [3] = Primary fluorescence-based thiol-reactive (MSTI) qHTS assay for identification of artifact compounds. (AID 1845221); note: nearly all actives have a fitted effect of over 65% in size; note: potency is the fitted concentration of half-maximal effect
# How it was run: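 First, 4 uM MSTI in 2% DMSO/PBS pH 7.4 was dispensed; next, compounds were added; then plates sat 1 h at room temperature without light. Finally, emission at 598 nm was recorded.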
# [4] = tested on: Nanoluciferase (engineered Oplophorus gracilirostris luciferase); experiment: Primary Nanoluciferase (NLuc) qHTS assay for identification of artifact compounds. (AID 1845222);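 note: NLuc secreted into diluted conditioned medium of S16 cells; series mostly up to about 54 µM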
# How it was run: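 NLuc from S16 cell medium (1:55) plus test compounds, 15 min, room temperature. Luminescence after Nano-Glo (1:100) addition, 5 min.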
# [5] = Primary redox qHTS assay for identification of artifact compounds. (AID 1845223)
# How it was run: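 Amplex Red (25 uM) and HRP (250 mU/mL) in HBSS, with compounds for 15 min, then 250 uM DTT for 30 min, room temperature, dark. Fluorescence 525/598 nm read; normalized to DMSO and 10 uM DA3003; Hill fit.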
# [6] = biological target: Luciferin 4-monooxygenase (Photinus pyralis) (UniProt P08659); experiment: Primary firefly luciferase (FLuc) qHTS assay for identification of artifact compounds. (AID 1845220); note: nearly all actives have a fitted effect of over 60% in size; note: potency is the fitted concentration of half-maximal effect
# How it was run: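 FLuc 10 nM; luciferin 10 uM; ATP 10 uM; Tris-acetate pH 7.6, Mg-acetate 10 mM; 15 min RT preincubation; 5 min reaction; luminescence.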
# [7] = qHTS drug screen for cell cycle checkpoint inhibitors in PARPi-resistant BRCA-mutant ovarian cancer cell lines. (AID 1963452; calls by dose curve; note: potency is the fitted concentration of half-maximal effect); settings: PEO1/OlaR viability, CellTiter-Glo luminescence, 96 h; for Z-AUC: stronger effect = lower value
# How it was run: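 PEO1, PEO4 and PEO1/OlaR ovarian cancer cells, 600 per well, exposed 96 h at 37C to a dilution series. Viability read by CellTiter-Glo luminescence, normalized to DMSO and empty wells; activity summarized as Z-AUC.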
# [8] = measured here: PEO1 parental Z-AUC
SMILES,Potency [1],Potency [2],Potency [3],Potency [4],Potency [5],Potency [6],Z-AUC [7],"Z-AUC [7, 8]",Z-AUC ([7]; measured here: PEO4 Z-AUC),Potency [7]
COc1c2c(c(C)c3c1C(=O)OC3)O[C@@]1(C)CCC3(C(C)(C)O)OC(=O)CC[C@]3(C)[C@H]1C2 (stereo not given in full),inactive,inactive,inactive,inactive,inactive,–,–,–,–,–
c1cn2cc(-c3ccc4cn[nH]c4c3)nc(Nc3ccc(N4CCOCC4)cc3)c2n1,inactive,inactive,–,inactive,inactive,0.0536 µM (active),-0.306 (inactive),-0.0182,0.447,–
CC(C)S(=O)(=O)NC[C@H](C)c1ccc(NC(=O)c2cc(F)cc(F)c2)cc1,inactive,inactive,inactive,inactive,inactive,–,–,–,–,–
Cc1ccc([N+](=O)[O-])cc1S(=O)(=O)N(C)/N=C/c1cnc2ccc(Br)cn12,inactive,inactive,–,inactive,inactive,inactive,-2.4 (inactive),-2.53,-2.56,–
Cc1onc(C(=O)N2CCN(C(c3ccc(Cl)cc3)c3ccc(Cl)cc3)CC2)c1[N+](=O)[O-],inactive,inactive,–,inactive,inactive,inactive,–,–,–,–
O=S(=O)(NCC1CC1)c1ccc(Nc2nccc(N3CCCc4cc(O)ccc43)n2)cc1,inactive,inactive,–,inactive,inactive,inactive,–,–,–,–
COC(=O)C1=CO[C@@H](O[C@@H]2O[C@H](CO)[C@@H](O)[C@H](O)[C@H]2O)[C@@H]2C(COC(C)=O)=C[C@H](O)[C@H]12,inactive,inactive,inactive,inactive,–,–,–,–,–,–
C/C=C/c1ccc2oc(-c3ccc(O)c(OC)c3)c(C)c2c1,inactive,inactive,–,inactive,inactive,26.9 µM (active),–,–,–,–
Cc1cc(C(N)=O)ccc1-n1c(CCC(=O)O)ccc1-c1ccc(-n2ccnc2)cc1,inactive,inactive,–,inactive,inactive,inactive,–,–,–,–
C=CC(C)(CC/C=C(\C)C(=O)OC)OC1OC(COC(=O)CC(C)(O)CC(=O)O)C(OC2OC(CO)C(O)C(O)C2O)C(O)C1O (stereo not given),inactive,inactive,inactive,inactive,inactive,–,–,–,–,–
C=C(C(=O)O)C1CCC2(C)CCC(O)C(C)(O)C2C1 (stereo not given),inactive,inactive,–,inactive,inactive,inactive,–,–,–,–
CCCCc1nc2cc(/C=C/C(=O)NO)ccc2n1CCN(CC)CC,inactive,inactive,–,inactive,–,inactive,0.0461 (inactive),-0.0677,-0.293,–
C(#Cc1nc2ncccc2nc1OCCN1CCCC1)c1ccccc1,inactive,inactive,inactive,inactive,–,–,–,–,–,–
CN1CCc2nc(C(=O)N[C@@H]3C[C@@H](C(=O)N(C)C)CC[C@@H]3NC(=O)C(=O)Nc3ccc(Cl)cn3)sc2C1,inactive,inactive,inactive,inactive,–,–,–,–,–,–
C=C(C)C(=O)OC1CC2(C)OC(=CC2=O)C(=C)CC2OC(=O)C(COC)C12 (stereo not given),inactive,inactive,–,inactive,inactive,10.5 µM (active),–,–,–,–
COc1cc(N2CCC(N3CCN(C)CC3)CC2)ccc1Nc1ncc(Cl)c(-c2c[nH]c3ccccc23)n1,inactive,inactive,1.68 µM (active),inactive,–,–,–,–,–,–
CC(C)c1cc(CNc2nc(Nc3cc(C4CC4)[nH]n3)cc(N3CCN(C)CC3)n2)on1,inactive,inactive,–,inactive,–,inactive,–,-1.91,-2.1,0.549 µM (active)
O=C1CCC=CC1(O)C(=O)OCc1ccccc1O[C@@H]1O[C@H](CO)[C@@H](O)[C@H](O)[C@H]1O (stereo not given in full),inactive,inactive,–,inactive,inactive,inactive,–,–,–,–
C=C(C(=O)O)C1CCC2(C)CCC(O)C(=C)C2C1 (stereo not given),inactive,inactive,13.4 µM (active),inactive,–,–,–,–,–,–
OC[C@@]1(O)CO[C@@H](OC[C@H]2O[C@@H](Oc3c[nH]c4ccccc34)[C@H](O)[C@@H](O)[C@@H]2O)[C@@H]1O,inactive,inactive,–,inactive,inactive,inactive,–,–,–,–
C/C=C/C=C/C(O)=C1\C(O)=C(C)C(=O)[C@@]2(C)OC(=O)[C@@](C)(NC(=O)/C=C/C(=O)O)[C@@H]12,inactive,inactive,–,inactive,inactive,inactive,–,–,–,–
C=C[C@H]1[C@H](O[C@@H]2O[C@H](CO)[C@@H](O)[C@H](O)[C@H]2O)OC=C(C(=O)OC)[C@H]1C/C=C(/C=O)[C@@H]1C(C(=O)OC)=CO[C@@H](O[C@@H]2O[C@H](CO)[C@@H](O)[C@H](O)[C@H]2O)[C@@H]1C=C,inactive,inactive,–,inactive,inactive,inactive,–,–,–,–
CC(C)=CCC/C(C)=C/CO[C@@H]1O[C@H](CO)[C@@H](O)[C@H](O)[C@H]1O,inactive,inactive,inactive,inactive,inactive,–,–,–,–,–
